{"source": "PubChem BioAssay (Tox21)", "note": "Where “and” joins values, the source holds several entries; their conditions need not be identical. Equal values may be shown once. Inconclusive results are not listed. Entries that show only a call come without a potency. Values without a mark were called inactive. Calls of active or inactive are those of the source. The call rests on the fitted dose curve; in most records, active means well fitted activation curve with a large enough effect in the repeat runs; inconclusive means weak or mixed curves; inactive means flat fitted curve, though single readings scatter. Potency means the concentration at half of the fitted maximal effect.", "data": [{"assay": "A CellTox Green Cytotoxicity Assay to monitor cytotoxicity in HEK293 cells - 24 hour (AID 1224875); further: nearly all actives have a fitted effect of over 45% in size", "conditions": "CellTox Green fluorescence; series mostly up to 76.8 µM; activity change: at the top concentration", "source_text": "National Center for Advancing Translational Sciences [NCATS]\nNIH Chemical Genomics Center [NCGC]\nU.S. Environmental Protection Agency [EPA]\nNational Institutes of Environmental Health Sciences [NIEHS]\nNational Toxicology Program [NTP]\nCell-based models are critical for drug discovery. Determining the natural cytotoxic effects resulting from test compounds is an essential research activity. A CellTox Green Cytotoxicity Assay to monitor cytotoxicity in real time of continues cell culture during 40 hours of the compound treatment was used to screen Tox21 10K library compounds in Hek293 cells. CellTox Green Cytotoxicity Assay is a nonlytic, homogeneous, biofluorescent method to measure cytotoxicity in cell culture after experimental manipulation. The assay system uses a proprietary asymmetric cyanine dye that is excluded from viable cells but preferentially stains the dead cell's DNA. […] Viable cells produce no appreciable increases in fluorescence. Therefore, the fluorescence signal produced by the binding interaction with dead cell DNA is proportional to cytotoxicity.\nThe mixture of Hek293 cell suspension and reagents were dispensed at 600cells/6 ul/well in 1536-well tissue culture treated black solid bottom plates using a Multidrop dispenser. After the assay plates were incubated at a 37 C/5% CO2 incubator for 5 hours, 23 nL of compounds dissolved in DMSO, positive and negative controls was transferred to the assay plate by a pintool work station. The plates were incubated at 37 C for 40 hours. The fluorescence intensity were measured at 0h, 8h, 16h, 24h, 32h and 40h time points using ViewLux plate reader during compound treatment.", "units": {"activity change": "%"}, "values": [{"compound": "Nc1ccc(Cl)c(Cl)c1", "Potency": "inactive"}, {"compound": "CN(C)C(=O)Nc1ccc(Cl)cc1", "Potency": "inactive"}, {"compound": "CCCCCCCCC(=O)NCc1ccc(O)c(OC)c1", "Potency": "inactive"}, {"compound": "C=CCN(CC=C)C(=O)C(Cl)Cl", "Potency": "inactive"}, {"compound": "Oc1ccc(-c2ccccc2)cc1", "activity change": 16}, {"compound": "CCCCOCCOP(=O)(OCCOCCCC)OCCOCCCC", "Potency": "inactive"}, {"compound": "CCC(C)c1ccc(O)cc1", "note": "(stereo not given)", "Potency": "43.6 µM (active)"}, {"compound": "Cc1ccc2c(c1N)C(=O)c1ccccc1C2=O", "Potency": "inactive"}, {"compound": "CC(C)(OOC(C)(C)c1ccccc1)c1ccccc1", "Potency": "48.3 µM (active) and 49 µM (active)"}, {"compound": "CNC(=O)N(C)c1nnc(C(C)(C)C)s1", "Potency": "inactive"}, {"compound": "CC(C)(c1cc(Cl)c(O)c(Cl)c1)c1cc(Cl)c(O)c(Cl)c1", "Potency": "inactive"}, {"compound": "O=P(O)(O)CCCl", "activity change": -6.3}, {"compound": "CCOc1cc(Oc2ccc(C(F)(F)F)cc2Cl)ccc1[N+](=O)[O-]", "Potency": "inactive"}, {"compound": "COc1ccc(C(CN(C)C)C2(O)CCCCC2)cc1", "note": "(stereo not given)", "Potency": "inactive"}, {"compound": "CC(C)N(C(=O)SCC(Cl)=C(Cl)Cl)C(C)C", "activity change": 4.81}, {"compound": "Cc1cccc(N)c1N", "Potency": "inactive"}, {"compound": "CCN(N=O)C(N)=O", "Potency": "inactive"}, {"compound": "CCCCCCCCCCCOC(=O)c1ccccc1C(=O)OCCCCCCCCCCC", "Potency": "inactive"}, {"compound": "CCCCC(CC)COC(=O)c1ccc(C(=O)OCC(CC)CCCC)c(C(=O)OCC(CC)CCCC)c1", "note": "(stereo not given)", "Potency": "inactive"}, {"compound": "CC(C)c1ccc(CO)cc1", "Potency": "inactive"}, {"compound": "CCN(CC)N=O", "Potency": "inactive"}, {"compound": "CCCCCCCCOC(=O)c1ccccc1C(=O)OCCCCCCCC", "activity change": 16.3}, {"compound": "O=[N+]([O-])c1c(Cl)c(Cl)c(Cl)c(Cl)c1Cl", "activity change": 0.109}, {"compound": "CCCCN(CC)c1c([N+](=O)[O-])cc(C(F)(F)F)cc1[N+](=O)[O-]", "Potency": "inactive"}, {"compound": "Cc1cc(C)cc(C)c1", "Potency": "inactive"}, {"compound": "C#CCOS(=O)OC1CCCCC1Oc1ccc(C(C)(C)C)cc1", "note": "(stereo not given)", "Potency": "inactive"}, {"compound": "C[C@]12CCC(=O)C[C@@H]1CC[C@@H]1[C@@H]2CC[C@]2(C)[C@@H](O)CC[C@@H]12", "Potency": "inactive"}, {"compound": "Nc1ccc(Cl)cc1N", "Potency": "24.5 µM (active)"}, {"compound": "Oc1c(Cl)c(Cl)c(Cl)c(Cl)c1Cl", "Potency": "inactive"}, {"compound": "Nn1cnnc1", "Potency": "inactive"}, {"compound": "c1ccc(N=Nc2ccccc2)cc1", "activity change": 21.7}, {"compound": "CCC(C)c1cc([N+](=O)[O-])cc([N+](=O)[O-])c1O", "note": "(stereo not given)", "Potency": "inactive"}, {"compound": "CCC(=O)O[C@H]1CC[C@H]2[C@@H]3CCC4=CC(=O)CC[C@]4(C)[C@H]3CC[C@]12C", "Potency": "19.5 µM (active) and 5.35 µM (active)"}, {"compound": "CCCCNC(=O)n1c(NC(=O)OC)nc2ccccc21", "Potency": "inactive"}, {"compound": "N#CCCCl", "Potency": "inactive"}, {"compound": "CCOP(=S)(OCC)O/N=C(\\C#N)c1ccccc1", "Potency": "inactive"}, {"compound": "C=C(C)C(=O)OCC1CO1", "note": "(stereo not given)", "Potency": "inactive"}, {"compound": "COP(=S)(OC)Oc1cc(Cl)c(Cl)cc1Cl", "Potency": "inactive"}, {"compound": "Nc1cccnc1", "Potency": "inactive"}, {"compound": "CC(O)CCO", "note": "(stereo not given)", "Potency": "inactive"}]}]}
